Results on nine molecules are retold here after PubChem BioAssay (NCATS).

The target in experiment [1] is Lysosomal acid glucosylceramidase (Homo sapiens) (UniProt P04062). The experiment can be described thus: Glucocerebrosidase-p2 (AID 348; in the data active means potency below about 10 µM; further: potency means the concentration at half of the fitted maximal effect). To be noted: purified GBA, blue fluorogenic substrate, 40 min. Put shortly: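 Compounds titrated from 0.6 nM upwards against 0.2 nM enzyme in pH 5.9 citric acid/KH2PO4, taurocholate, tween-20; blue fluorogenic substrate 80 uM, 40 min room temperature, stopped and read Ex 365/Em 440 for AC50.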
Lysosomal acid glucosylceramidase (Homo sapiens), sequence (P04062 whole entry, looked up): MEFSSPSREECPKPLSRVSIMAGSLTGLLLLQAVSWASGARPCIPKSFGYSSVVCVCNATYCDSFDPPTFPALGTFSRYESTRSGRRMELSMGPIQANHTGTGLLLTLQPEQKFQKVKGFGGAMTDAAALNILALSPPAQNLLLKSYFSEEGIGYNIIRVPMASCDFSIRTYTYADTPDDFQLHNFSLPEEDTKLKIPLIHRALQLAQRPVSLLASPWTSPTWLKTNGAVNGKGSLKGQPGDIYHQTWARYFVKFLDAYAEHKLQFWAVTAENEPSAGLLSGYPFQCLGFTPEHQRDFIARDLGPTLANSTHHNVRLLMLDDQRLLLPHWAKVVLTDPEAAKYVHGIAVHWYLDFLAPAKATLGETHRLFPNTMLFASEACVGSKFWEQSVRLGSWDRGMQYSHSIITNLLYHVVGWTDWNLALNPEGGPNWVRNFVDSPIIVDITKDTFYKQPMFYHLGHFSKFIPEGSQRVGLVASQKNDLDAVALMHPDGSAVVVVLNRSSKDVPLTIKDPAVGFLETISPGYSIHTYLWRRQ

Experiment [2] has as its target Cytochrome P450 1A2 (Homo sapiens) (UniProt P05177). The experiment can be described thus: p450-cyp1a2 (AID 410; calls by dose curve; further: potency means the concentration at half of the fitted maximal effect;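 on activity change, negative = inhibition: -100% = full effect of reference inhibitor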). The note with it: recombinant CYP1A2, luciferin-ME demethylation, luminescence; series mostly up to 11.4 µM. In outline:
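Human CYP1A2 (20nM) demethylated Luciferin-ME at its Km (100uM) in 100mM KPO4. After 10 min compound preincubation, NADPH regeneration ran the reaction 60 min at room temperature. Luciferin was read by luminescence, normalized to 57 uM furafylline.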

The nature of experiment [3]: NFAT Signaling Pathway (AID 444).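 Further: carbachol stimulus at about its EC50 of 1 µM final; on the % scale 0 is the no-effect control and ±100 the full control effect.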 To be noted: Jurkat NFAT-bla M1, carbachol, beta-lactamase ratio, 5 h; at 7.69 µM (top of the series) unless noted. In outline: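 Read-out: CCF4 FRET ratio (460 nm/530 nm) after 1 h RT dye loading, used for %activity and AC50 from titration series. Cells: Jurkat NFAT-β-lactamase/M1 line, treated with compound plus 1 uM carbachol for 5 h, 37 °C.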

A short description of experiment [4]: Stat Signaling Pathway (AID 446).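 Further: ME-180 cervical cancer cells given 40 pM IL-6 alongside compound; SIE-controlled beta-lactamase reporter measured as 460/530 nm FRET emission ratio; on the % scale 0 is the no-effect control and ±100 the full control effect.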 To be noted: ME-180 SIE beta-lactamase reporter, IL-6 stimulated, 5 h; at 7.69 µM (top of the series) unless noted. In outline:
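ME-180 SIE-bla cells; overnight plating; cpd + IL-6 40 pM, 5 h, 37 C; LiveBLAzer 2.5 h RT; 460/530 nm emission ratio. Normalized to 300 pM IL-6 and 125 nM JAK inhibitor controls.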

For experiment [5], the target named is Glucocorticoid receptor (Homo sapiens) (UniProt P04150). The experiment can be described thus: GR-GFP Redistribution (AID 450;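 active means compounds whose dose series gives a full or clear partial fitted curve of increased nuclear translocation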; further: potency means the concentration at half of the fitted maximal effect). To be noted: U2OS GR-GFP nuclear translocation, laser cytometry, 2 h.
Glucocorticoid receptor (Homo sapiens), sequence (P04150 whole entry, looked up): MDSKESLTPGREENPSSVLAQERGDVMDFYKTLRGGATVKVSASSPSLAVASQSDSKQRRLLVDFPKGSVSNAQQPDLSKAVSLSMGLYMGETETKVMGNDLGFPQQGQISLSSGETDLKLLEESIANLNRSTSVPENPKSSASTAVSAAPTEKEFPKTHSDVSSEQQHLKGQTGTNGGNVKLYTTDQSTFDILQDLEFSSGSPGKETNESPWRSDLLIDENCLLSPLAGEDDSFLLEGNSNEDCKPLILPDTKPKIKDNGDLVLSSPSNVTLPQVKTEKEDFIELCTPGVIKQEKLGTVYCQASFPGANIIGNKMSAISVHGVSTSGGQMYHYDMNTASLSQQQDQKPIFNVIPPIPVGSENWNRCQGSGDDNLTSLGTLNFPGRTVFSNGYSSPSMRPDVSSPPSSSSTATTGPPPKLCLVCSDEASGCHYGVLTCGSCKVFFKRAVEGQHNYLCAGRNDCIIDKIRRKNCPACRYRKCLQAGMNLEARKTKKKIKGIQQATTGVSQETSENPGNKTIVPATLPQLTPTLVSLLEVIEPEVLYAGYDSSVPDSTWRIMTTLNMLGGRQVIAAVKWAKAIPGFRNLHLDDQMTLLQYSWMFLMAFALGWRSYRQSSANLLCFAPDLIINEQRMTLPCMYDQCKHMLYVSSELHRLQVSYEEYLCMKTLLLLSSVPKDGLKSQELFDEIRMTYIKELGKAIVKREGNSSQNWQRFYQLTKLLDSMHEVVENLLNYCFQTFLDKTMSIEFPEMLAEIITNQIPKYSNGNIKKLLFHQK
The target is the same in experiment [6]. The experiment can be described thus: GR-EFC Redistribution (AID 451; calls by dose curve; further: potency means the concentration at half of the fitted maximal effect). The note with it: CHO-K1 GR-EFC translocation, beta-gal luminescence, 2 h. In outline:
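Translocation of GR-ED fusion to nuclear EA restores b-gal, read by luminescence after 1 h room-temperature detection. Engineered CHO-K1 biosensor cells, 1,000/well, exposed 2 h at 37 C to titrations up to 46 uM final.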

Experiment [7] concerns the target Mitogen-activated protein kinase 10 (Mus musculus) (UniProt Q61831). The experiment can be described thus: JNK3 AlphaScreen Assay (AID 530).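 Further: kinase came from lysate of stimulated human HepG2 cells; signal reports phosphorylation of biotinylated GST-cJun 1-79 at Ser73 with 10 µM ATP; on the % scale 0 is the no-effect control and ±100 the full control effect.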 The note with it: JNK3 lysate, c-Jun phosphorylation; series mostly up to 11.4 µM. In outline: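 Room-temperature AlphaScreen kinase assay; pre-activated HepG2 lysate as JNK3 source, biotin-GST-cJun(1-79) substrate, 10 uM ATP, compound 15 min preincubation.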

Experiment [8] deals with 3',5'-cyclic-AMP phosphodiesterase 4B (Homo sapiens) (UniProt Q07343). The experiment can be described thus: qHTS Assay for Inhibitors of PDE-IV (AID 607; active means well fitted activation curve with a large enough effect in the main read-out, with a control signal flat, not every such curve was filed as active; further: % of control where 0% means no effect). The note with it: HEK293 ACTOne CNG channel cells, membrane potential fluorescence; series mostly up to 22.9 µM. Put shortly:
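ACTOne HEK293 cells carry a modified cAMP-gated CNG channel and express endogenous PDE4; plated 1000 cells/well, compounds up to 22.9 uM final. Membrane-potential dye fluorescence (ex 535/em 590) was read; parental cells received 10 uM forskolin + 100 uM RO 20-1724.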
(In qHTS, concentration-response curves come from the screen itself.)

Experiment [9] can be described thus: AP1 Signaling Pathway (AID 357). Further: on the % scale 0 is the no-effect control and ±100 the full control effect. To be noted: ME-180 (cervical carcinoma) AP-1-bla reporter, EGF-induced, beta-lactamase ratio, 5 h; at 7.69 µM (top of the series) unless noted. Put shortly:
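AP-1-bla ME-180 cells with beta-lactamase reporter under AP-1 response element, stimulated with EC50 EGF; compounds titrated, 5 hours at 37 degrees Celsius. CCF4 read at 460/530 nm ratio; positive and negative modulators judged by AC50.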

For experiment [10], the target named is Cytochrome P450 2D6 (Homo sapiens) (UniProt P10635). The experiment can be described thus: qHTS Assay for Inhibitors and Substrates of Cytochrome P450 2D6 (AID 891; active means well fitted curve in the direction sought with a large enough effect; an effect the other way counts as inactive or inconclusive; further: potency means the concentration at half of the fitted maximal effect; nearly all actives have a fitted effect of over 60% in size). The note with it: recombinant CYP2D6, luciferin-ME EGE luminescence; series mostly up to 11.4 µM. Put shortly: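 Human CYP2D6 (5 nM) with 30 uM Luciferin-ME EGE (at Km) in 100 mM KPO4, compound preincubated 10 min, then NADPH regeneration system for 60 min at room temperature. Luciferin read by luminescence; normalized to 1.43 uM quinidine.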
Cytochrome P450 2D6 (Homo sapiens), sequence (P10635 whole entry, looked up): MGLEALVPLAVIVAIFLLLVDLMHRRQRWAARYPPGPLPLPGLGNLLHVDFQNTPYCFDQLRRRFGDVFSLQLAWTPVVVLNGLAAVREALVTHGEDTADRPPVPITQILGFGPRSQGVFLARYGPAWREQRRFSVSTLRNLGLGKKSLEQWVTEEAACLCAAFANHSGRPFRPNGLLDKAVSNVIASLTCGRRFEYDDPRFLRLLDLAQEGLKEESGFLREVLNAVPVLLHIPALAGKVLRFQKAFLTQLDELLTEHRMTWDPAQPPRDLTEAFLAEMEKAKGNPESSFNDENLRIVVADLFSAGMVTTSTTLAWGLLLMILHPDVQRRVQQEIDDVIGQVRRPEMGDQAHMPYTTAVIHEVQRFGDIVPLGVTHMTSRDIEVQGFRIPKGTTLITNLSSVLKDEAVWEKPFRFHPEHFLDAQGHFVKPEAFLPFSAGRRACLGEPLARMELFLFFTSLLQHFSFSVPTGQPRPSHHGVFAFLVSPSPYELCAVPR

Experiment [11] concerns the target Cytochrome P450 3A4 (Homo sapiens) (UniProt P08684). The experiment can be described thus: qHTS Assay for Activators of Cytochrome P450 3A4 (AID 885; active means well fitted curve in the direction sought with a large enough effect; an effect the other way counts as inactive or inconclusive; further: nearly all actives have a fitted effect of over 65% in size). The note with it: recombinant CYP3A4, Luciferin-PPXE luminescence, 60 min; series mostly up to 11.4 µM. In outline: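 20nM CYP3A4 + 25uM Luciferin-PPXE (=KM), 200mM KPO4; cpd 10 min RT; NADPH regen, 60 min RT; stop w/ detection buffer, 20 min; luminescence. Normalized to 57 uM ketoconazole.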

Molecules are shown by their SMILES. Unmarked numbers belong to inactive results. Results filed as inconclusive are left out. The source made the active and inactive calls. Unless noted, the call rests on the fitted dose curve; in most records, active means well fitted curve in either direction with a large enough effect (not every such curve was filed as active); inconclusive means small, poorly fitted or top-dose-only effect, or another doubt; inactive means flat fitted curve, though single readings scatter. A value given as a limit tells only on which side of the number the result lay.

Cytochrome P450 1A2 (Homo sapiens), sequence (P05177 whole entry, looked up): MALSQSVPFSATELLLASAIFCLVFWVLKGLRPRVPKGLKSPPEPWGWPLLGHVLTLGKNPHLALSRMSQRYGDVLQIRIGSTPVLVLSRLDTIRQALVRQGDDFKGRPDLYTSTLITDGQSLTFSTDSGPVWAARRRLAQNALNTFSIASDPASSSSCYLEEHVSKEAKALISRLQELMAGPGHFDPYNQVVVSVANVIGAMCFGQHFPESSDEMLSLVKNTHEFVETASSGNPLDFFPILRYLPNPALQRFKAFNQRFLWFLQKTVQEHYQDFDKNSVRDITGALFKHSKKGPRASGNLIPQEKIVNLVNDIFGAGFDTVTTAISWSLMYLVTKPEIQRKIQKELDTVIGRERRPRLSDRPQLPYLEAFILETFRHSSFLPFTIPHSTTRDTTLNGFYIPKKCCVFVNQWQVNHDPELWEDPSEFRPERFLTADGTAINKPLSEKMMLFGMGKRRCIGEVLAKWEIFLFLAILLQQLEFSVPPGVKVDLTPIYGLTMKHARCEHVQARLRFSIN
3',5'-cyclic-AMP phosphodiesterase 4B (Homo sapiens), sequence (Q07343 whole entry, looked up): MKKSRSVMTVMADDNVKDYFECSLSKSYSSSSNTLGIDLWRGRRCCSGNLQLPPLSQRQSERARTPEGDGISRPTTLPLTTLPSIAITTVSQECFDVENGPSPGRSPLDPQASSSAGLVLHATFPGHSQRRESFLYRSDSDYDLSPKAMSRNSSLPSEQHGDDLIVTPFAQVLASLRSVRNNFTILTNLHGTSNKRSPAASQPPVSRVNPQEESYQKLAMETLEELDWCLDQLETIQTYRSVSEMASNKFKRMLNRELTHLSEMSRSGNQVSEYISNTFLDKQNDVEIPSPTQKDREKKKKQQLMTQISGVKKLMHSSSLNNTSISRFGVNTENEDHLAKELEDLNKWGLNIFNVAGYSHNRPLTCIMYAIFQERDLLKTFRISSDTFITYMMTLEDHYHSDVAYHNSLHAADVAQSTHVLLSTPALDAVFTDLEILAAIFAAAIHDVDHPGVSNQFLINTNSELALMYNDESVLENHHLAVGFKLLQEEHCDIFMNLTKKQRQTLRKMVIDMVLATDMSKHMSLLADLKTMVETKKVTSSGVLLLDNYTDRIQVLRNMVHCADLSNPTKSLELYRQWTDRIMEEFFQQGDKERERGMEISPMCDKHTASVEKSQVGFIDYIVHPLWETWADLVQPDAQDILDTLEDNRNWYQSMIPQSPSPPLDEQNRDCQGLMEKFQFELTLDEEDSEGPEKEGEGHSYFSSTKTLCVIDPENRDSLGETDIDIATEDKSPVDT
Cytochrome P450 3A4 (Homo sapiens), sequence (P08684 whole entry, looked up): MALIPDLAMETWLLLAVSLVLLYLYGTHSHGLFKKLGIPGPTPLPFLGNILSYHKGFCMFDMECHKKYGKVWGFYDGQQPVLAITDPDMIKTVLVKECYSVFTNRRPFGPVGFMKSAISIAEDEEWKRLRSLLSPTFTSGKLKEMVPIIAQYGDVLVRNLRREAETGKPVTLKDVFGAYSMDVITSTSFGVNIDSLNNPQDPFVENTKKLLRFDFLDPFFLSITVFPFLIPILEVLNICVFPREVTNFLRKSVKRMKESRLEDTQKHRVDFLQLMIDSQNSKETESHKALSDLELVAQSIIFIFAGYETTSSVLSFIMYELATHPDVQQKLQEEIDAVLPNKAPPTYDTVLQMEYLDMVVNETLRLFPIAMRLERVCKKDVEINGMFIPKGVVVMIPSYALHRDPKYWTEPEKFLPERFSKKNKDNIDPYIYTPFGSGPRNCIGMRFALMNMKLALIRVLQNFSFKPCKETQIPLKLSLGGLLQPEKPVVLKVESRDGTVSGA

Turning to `O=C(O)[C@@H]1CCCN1Cc1c[nH]c2ccccc12`, the Potency was more than 11.4 µM in experiment [1], more than 46 µM in experiment [5] and more than 9.22 µM in [6]. The Potency result in experiment [2], in experiment [7] and in experiment [8] was “inactive” in each case. Further, the activity change, negative = inhibition in [3] was 6.95%. Also, in [4], the activity, negative = inhibition was 3.95%.
Regarding `O[C@@H](c1cc(-c2ccc(Cl)cc2)nc2ccccc12)[C@@H]1CCCCN1`, the figures for the Potency in [1], in [6] and in experiment [10] were more than 11.4 µM, more than 9.22 µM and 0.631 µM (active), respectively. Further, the activity change, negative = inhibition in [9] is -7.25%. Also, the activity, negative = inhibition in experiment [4] is -6.67%. The Potency entry in [7] and in experiment [8] was “inactive” throughout.
As to `c1ccc(CCc2cccnc2)nc1`, the Potency in [1] was more than 11.4 µM; in [2] it was 0.398 µM (active); in [5] it was more than 46 µM; in experiment [6], more than 9.22 µM. For the same molecule, in experiment [3], the activity change, negative = inhibition is 14.1%. Moreover, in experiment [4], the activity, negative = inhibition was 0.19%. The Potency result in [7] and in [8] was “inactive” in each case.
`CC1(C)COCN1COC1CCCCC1`: the Potency in experiment [1] is more than 11.4 µM; in experiment [5] it was more than 46 µM; in experiment [6] it was more than 9.22 µM. Moreover, in experiment [9], the activity change, negative = inhibition was -2.54%. Besides, the Potency result in experiment [7] and in [8] was “inactive” throughout.
With `CS(=O)(=O)N(CC(=O)O)Cc1ccccc1`, the Potency in experiment [1] was more than 11.4 µM; in experiment [5] it was more than 46 µM; in experiment [6], more than 9.22 µM. For the same molecule, the Potency result in experiment [2], in experiment [7] and in experiment [8] was “inactive” in each case. For the same molecule, in [3], the activity change, negative = inhibition is 14.9%. Moreover, in experiment [4], the activity, negative = inhibition was 10.2%.
As to `CCO[P@]1(=O)OC[C@@H]2O[C@H](n3cnc4c(N)ncnc43)[C@H](O)[C@@H]2O1`, the figures for the Potency in experiment [1], in experiment [5] and in experiment [6] were more than 11.4 µM, more than 46 µM and more than 9.22 µM, respectively. Also, the results for the activity change, negative = inhibition in experiment [2] and in experiment [3] were -15.6% [at 2.29 µM] and 4.19%, respectively. Besides, the activity, negative = inhibition in experiment [4] is -5.06%. The Potency entry in experiment [7] and in [8] was “inactive” in each case.
On to `O=C1Oc2ccccc2C(=O)/C1=C\N1C(=O)N/C(=C\c2ccccc2O)C1=O`, for which the Potency in experiment [1] is more than 11.4 µM; in experiment [2], 0.316 µM (active); in experiment [5], more than 46 µM; in experiment [6], more than 9.22 µM. In addition, the activity change, negative = inhibition in experiment [3] is -7.15%. The activity, negative = inhibition in experiment [4] was -25.4%. The Potency entry in [7], in experiment [8] and in experiment [11] was “inactive” throughout.
For `Cc1cc(Cl)nc(NC(=O)CSc2ccc(Cl)cc2)n1`, the Potency in experiment [1] is more than 11.4 µM; in experiment [2], 5.01 µM (active); in experiment [5], more than 46 µM; in experiment [6], more than 9.22 µM. The activity change, negative = inhibition in experiment [3] is 16.8%. For the same molecule, the activity, negative = inhibition in experiment [4] is 11%. Further, the Potency entry in experiment [7] and in experiment [8] was “inactive” throughout.
With `CC(C)[C@H](Sc1nc(N)nc2nc[nH]c12)C(=O)O`, the Potency in experiment [1] is more than 11.4 µM; in experiment [2], 0.316 µM (active); in experiment [5], more than 46 µM; in experiment [6] it was more than 9.22 µM. For the same molecule, the activity change, negative = inhibition in experiment [3] was 9.06%. Besides, in experiment [4], the activity, negative = inhibition was 14.2%. The Potency result in experiment [7] and in [8] was “inactive” throughout.
